15 compounds from PubChem BioAssay (Tox21) can be followed below.

Where “and” joins values, the source holds several entries; their conditions need not be identical. Identical values can stand only once. Results filed as inconclusive are left out. Some compounds were tested as several samples or in several runs, with calls that do not always agree. Calls of active or inactive are those of the source. Unless noted, the call rests on the fitted dose curve; in most records, active means well fitted curve in the direction sought with a large enough effect in the repeat runs; inconclusive means weak or mixed curves; inactive means no such curve, though single readings can be large; an effect the other way counts as inactive or inconclusive.

The nature of experiment [1]: qHTS assay to identify small molecule agonists of the vitamin D receptor (VDR) signaling pathway - cell viability counter screen (AID 743224). Further: nearly all actives have a fitted effect of over 50% in size. Further: potency means the concentration at half of the fitted maximal effect. A digest of the protocol: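 Counter screen for cytotoxicity: VDR-bla cells at 2,000 cells/well, 16 h compound exposure, then CellTiter-Glo luminescence after the beta-lactamase measurement.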
A general note: qHTS replaces the single test concentration by a dilution series.

A short description of experiment [2]: qHTS assay to identify small molecule antagonists of the vitamin D receptor (VDR) signaling pathway - cell viability counter screen (AID 743225). Further: nearly all actives have a fitted effect of over 50% in size. Further: potency means the concentration at half of the fitted maximal effect. A digest of the protocol:
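VDR-bla HEK 293T cells, 4 h pre-incubation at 37C, then compound plus 1-alpha,25-dihydroxyvitamin D3 (3 nM final) for 16 h. After the beta-lactamase FRET read, CellTiter-Glo was added to the same wells; luminescence after 30 min at room temperature.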

Experiment [3] in a line: qHTS assay to identify small molecule agonists of the NFkB signaling pathway - cell viability counter screen (AID 1159515; calls by dose curve; further: nearly all actives have a fitted effect of over 55% in size; further: potency means the concentration at half of the fitted maximal effect). A digest of the protocol:
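Counter screen run alongside the NFkB-bla agonist assay: ME-180 reporter cells exposed to compounds for 5 hr, then lysed with CellTiter-Glo in the same wells. Luminescence, read after 30 min, reflects viable cells.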

Experiment [4] in a line: qHTS assay to identify small molecule agonists of the endoplasmic reticulum stress response signaling pathway (AID 1159516; active means well fitted activation curve with a large enough effect in the signal ratio in the repeat runs, not every such curve was filed as active; the % refers to the signal ratio). A digest of the protocol:
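For this screen, HeLa cells stably carrying beta-lactamase under the ER stress response element received test compounds, positive controls or DMSO for 5 hr at 37 C; B/G FRET substrate was then added and dual-wavelength emission recorded.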

Experiment [5] can be described thus: qHTS assay to identify small molecule agonists of the endoplasmic reticulum stress response signaling pathway - cell viability counter screen (AID 1159517; calls by dose curve; further: nearly all actives have a fitted effect of over 50% in size; further: potency means the concentration at half of the fitted maximal effect). A digest of the protocol: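 ESRE-bla HeLa cells (1,500/well) were plated overnight at 37 C and exposed to compounds for 5 hr. After the 2 hr beta-lactamase substrate read, CellTiter-Glo went into the same wells, and luminescence was read after 30 min at room temperature.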

Experiment [6] can be described thus: qHTS assay to identify small molecule antagonists of the retinoid-related orphan receptor gamma (ROR-gamma) signaling pathway - cell viability counter screen (AID 1159520). Further: nearly all actives have a fitted effect of over 50% in size. Further: potency means the concentration at half of the fitted maximal effect. A digest of the protocol: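 Cytotoxicity was read from cellular ATP (CellTiter-Glo luminescence) after 16 hr at 37 C with 1 uM doxycycline induction. The inducer was added 2 hr after compound transfer to Tet-on ROR gamma CHO cells.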

Experiment [7] addresses Nuclear receptor ROR-gamma (Homo sapiens) (UniProt P51449). Put plainly: qHTS assay to identify small molecule antagonists of the retinoid-related orphan receptor gamma (ROR-gamma) signaling pathway (AID 1159521; further: nearly all actives have a fitted effect of over 50% in size; further: potency means the concentration at half of the fitted maximal effect). A digest of the protocol:
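Tet-on RORγ CHO cells carrying a ROR response element–luciferase reporter were pretreated with compounds for 2 h, then induced with 1 uM (final) doxycycline hyclate for 16 h at 37 C. Antagonism was read as decreased ONE-Glo luminescence.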

Experiment [8] in a line: qHTS assay to identify small molecule agonists of the AP-1 signaling pathway (AID 1159526; calls by dose curve).
For experiment [9], the target named is Retinoic acid receptor RXR-alpha (Homo sapiens) (UniProt P19793). Put plainly: qHTS assay to identify small molecule agonists of the RXR signaling pathway (AID 1159527; calls by dose curve; further: nearly all actives have a fitted effect of over 35% in size). A digest of the protocol: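 GeneBLAzer RXR-alpha-UAS-bla HEK 293T cells in medium with 2% charcoal-stripped FBS, pre-incubated 5 hr at 37 C, then exposed to compounds 16 hr. Beta-lactamase reporter read by FRET substrate, 2 hr room temperature, 460/530 nm emission.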

Experiment [10] in a line: qHTS assay to identify small molecule agonists of the AP-1 signaling pathway - cell viability counter screen (AID 1159525; calls by dose curve; further: nearly all actives have a fitted effect of over 55% in size; further: potency means the concentration at half of the fitted maximal effect). A digest of the protocol: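 Intracellular ATP by Cell Titer Glo luminescence (30 min, RT) in the same ME-180 AP-1-bla wells after the 5 h compound exposure at 37 °C. Normalised to tetra n-octyl ammonium bromide and DMSO controls.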

Retinoic acid receptor RXR-alpha (Homo sapiens), sequence (P19793 whole entry, looked up): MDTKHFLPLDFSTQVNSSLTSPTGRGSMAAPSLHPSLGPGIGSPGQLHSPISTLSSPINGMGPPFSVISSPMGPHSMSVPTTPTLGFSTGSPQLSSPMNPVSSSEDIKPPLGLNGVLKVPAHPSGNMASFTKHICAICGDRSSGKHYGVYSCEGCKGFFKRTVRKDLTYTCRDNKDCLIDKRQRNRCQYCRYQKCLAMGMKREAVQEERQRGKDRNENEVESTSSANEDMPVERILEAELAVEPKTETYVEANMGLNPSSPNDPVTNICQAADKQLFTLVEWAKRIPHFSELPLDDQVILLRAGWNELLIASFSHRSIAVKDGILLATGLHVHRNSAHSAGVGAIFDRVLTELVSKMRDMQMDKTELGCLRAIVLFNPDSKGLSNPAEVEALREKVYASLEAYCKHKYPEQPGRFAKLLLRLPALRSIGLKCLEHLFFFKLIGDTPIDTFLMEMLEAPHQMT

As for `ClC(Cl)(Cl)c1ccccc1`, the Potency entry in experiment [1], in experiment [2], in [3], in experiment [4], in experiment [5] and in experiment [6] was “inactive” throughout. The Potency result in experiment [7] and in experiment [9] was “inactive” each time. The result in [8] was inactive.

With `Cc1ccc([N+](=O)[O-])cc1`, the Potency result in experiment [1], in [2], in [3], in [4], in experiment [5] and in [6] was “inactive” each time. The Potency result in experiment [7], in experiment [10] and in experiment [9] was “inactive” throughout. Further, the compound was classed as inactive in experiment [8].

Consider `CC1(C)C(C(=O)OC(C#N)c2cccc(Oc3ccccc3)c2)C1(C)C` (stereo not given), for which the Potency result in [1], in experiment [2], in experiment [3], in [4], in experiment [5] and in experiment [6] was “inactive” throughout. Further, the Potency entry in experiment [10] was “inactive”. Besides, the Potency in experiment [7] was 48.9 µM (active). The call in [8] was inactive.

Consider `NC(=O)CN1CCCC1=O`, for which the Potency result in experiment [1], in experiment [2], in [3], in [4], in experiment [5] and in experiment [6] was “inactive” in each case. For the same compound, the Potency entry in experiment [7] and in [9] was “inactive” each time. Further, the outcome in [8] was inactive.

In the case of `C=C(C)C#N`, the Potency result in experiment [1], in [2], in experiment [3], in experiment [4], in experiment [5] and in experiment [6] was “inactive” in each case. The Potency entry in experiment [7], in [10] and in experiment [9] was “inactive” throughout. In addition, in experiment [8], the call was inactive.

In the case of `Cc1cc(Cl)ccc1N=CN(C)C`, the Potency result in [1], in experiment [2], in experiment [3], in [4], in [5] and in experiment [6] was “inactive” each time. The Potency result in experiment [7] and in [9] was “inactive” each time. Also, in [8], the result was inactive.

Regarding `CS(=O)(=O)NC(=O)c1cc(Oc2ccc(C(F)(F)F)cc2Cl)ccc1[N+](=O)[O-]`, the Potency entry in experiment [1], in experiment [2], in experiment [3], in experiment [4], in [5] and in experiment [6] was “inactive” in each case. In addition, the Potency result in experiment [7] and in experiment [9] was “inactive” throughout. Also, the outcome in experiment [8] was inactive.

Consider `CC[n+]1c(-c2ccccc2)c2cc(N)ccc2c2ccc(N)cc21`, for which the Potency in [1] was 21.8 µM (active). The Potency result in experiment [2], in experiment [3], in experiment [4], in [5], in experiment [6] and in [7] was “inactive” throughout. Moreover, the Potency entry in [10] was “inactive”. In experiment [8], the compound was called inactive.

For `CCCCCCCC[N+](C)(CCCCCCCC)CCCCCCCC`, the Potency is 6.15 µM (active) and 3.09 µM (active) and 5.49 µM (active) in [1]; 5.48 µM (active) and 6.93 µM (active) and 6.16 µM (active) in [2]; 17.3 µM (active) and 24.5 µM (active) in experiment [3]; “inactive and 13.8 µM (active) and 21.9 µM (active)” in experiment [5]; 24.3 µM (active) and 21.7 µM (active) and 10.9 µM (active) in [6]; 4.32 µM (active) and 2.17 µM (active) and 6.11 µM (active) in [7]. Also, the Potency in experiment [10] is 17.3 µM (active) and 13.8 µM (active) and 19.5 µM (active). Also, in experiment [4], the Potency entry is “inactive”.

Consider `O=C(O)c1nn(Cc2ccc(Cl)cc2Cl)c2ccccc12`, for which the Potency entry in [1], in [2], in [3], in [4], in experiment [5] and in experiment [6] was “inactive” in each case. The Potency entry in [7] and in experiment [10] was “inactive” each time. Further, in [8], the call was inactive.

Turning to `Clc1cccc(C(Cl)(Cl)Cl)n1`, the Potency entry in experiment [1], in experiment [2], in experiment [3], in experiment [4], in experiment [5] and in experiment [6] was “inactive” throughout. The Potency entry in experiment [7] and in experiment [9] was “inactive” throughout. Also, in experiment [8], the call was inactive.

As to `Clc1cccc(Cl)c1`, the Potency entry in experiment [1], in experiment [2], in [3], in [4], in experiment [5] and in experiment [6] was “inactive” each time. Further, the Potency result in experiment [10] was “inactive”. Further, the Potency in experiment [7] was 30.4 µM (active). For the same compound, the compound was classed as inactive in experiment [8].

Regarding `c1ccc2c(c1)Nc1ccccc1S2`, the Potency result in experiment [1], in experiment [2], in [3], in experiment [4], in experiment [5] and in experiment [6] was “inactive” in each case. The Potency entry in [7], in experiment [10] and in [9] was “inactive” each time.

Consider `OC(c1ccc(Cl)cc1)(c1cncnc1)c1ccccc1Cl` (stereo not given), for which the Potency result in experiment [1], in [2], in [3], in experiment [4], in [5] and in experiment [10] was “inactive” throughout. In addition, the Potency was 15.6 µM (active) and inactive in experiment [6]; 4.4 µM (active) and 54.5 µM (active) in [7]. Moreover, the compound was called inactive in [8].

Turning to `COP(=S)(OC)SCn1nnc2ccccc2c1=O`, the Potency entry in [1], in experiment [2], in experiment [3], in experiment [4], in [5] and in [6] was “inactive” throughout. Besides, the Potency entry in experiment [7] and in experiment [10] was “inactive” throughout.
